ALDH1A1 inh: qHTS Assay for Inhibitors of Aldehyde Dehydrogenase 1 (ALDH1A1); Purified ALDH1A1, NADH fluorescence, propionaldehyde substrate; 220,000 compounds, 7.3% hits; AID 1030, 2008; Potency, µM (titrated, usually from 75.3 µM), actives largely listed as inhibitors; active = well fitted inhibition curve with a large enough effect, not every such curve was filed as active; inconclusive = small, poorly fitted or top-dose-only effect, or another doubt; inactive = no such curve, though single readings can be large or run the other way
Target sequence (P00352 whole entry, looked up): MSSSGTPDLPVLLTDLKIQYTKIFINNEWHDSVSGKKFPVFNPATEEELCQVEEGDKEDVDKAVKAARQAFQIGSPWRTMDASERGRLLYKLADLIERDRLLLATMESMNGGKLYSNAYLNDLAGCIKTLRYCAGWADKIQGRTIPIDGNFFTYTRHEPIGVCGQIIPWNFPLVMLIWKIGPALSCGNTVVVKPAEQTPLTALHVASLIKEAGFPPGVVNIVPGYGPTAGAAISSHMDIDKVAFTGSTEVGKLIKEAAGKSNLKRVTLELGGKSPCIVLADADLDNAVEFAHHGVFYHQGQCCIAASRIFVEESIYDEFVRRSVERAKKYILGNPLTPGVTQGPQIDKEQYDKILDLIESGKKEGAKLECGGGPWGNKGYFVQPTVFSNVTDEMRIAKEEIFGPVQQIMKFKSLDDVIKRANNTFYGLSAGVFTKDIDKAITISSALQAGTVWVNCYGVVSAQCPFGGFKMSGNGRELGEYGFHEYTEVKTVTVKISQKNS
IMPase inh: qHTS Assay for Identifying the Cell-Membrane Permeable IMPase Inhibitors; Inositol monophosphatase 1 (Rattus norvegicus), P97697; CHO-M1 cells, IP1 accumulation, HTRF TR-FRET ratio; inhibition (IP1 accumulation), % at 46.1 µM; 120,000 tested, under 10 active; AID 901, 2007; active = well fitted curve in the direction sought with a large enough effect in the signal ratio, not every such curve was filed as active; inconclusive = small, poorly fitted or top-dose-only effect, or a change in a side signal; inactive = no such curve, though single readings can be large or run the other way; the % refers to the signal ratio;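 note: cells stimulated with carbachol in lithium chloride buffer; higher means more IMPase inhibition seen as more IP1 and lower FRET ratio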
Target sequence (P97697 whole entry, looked up): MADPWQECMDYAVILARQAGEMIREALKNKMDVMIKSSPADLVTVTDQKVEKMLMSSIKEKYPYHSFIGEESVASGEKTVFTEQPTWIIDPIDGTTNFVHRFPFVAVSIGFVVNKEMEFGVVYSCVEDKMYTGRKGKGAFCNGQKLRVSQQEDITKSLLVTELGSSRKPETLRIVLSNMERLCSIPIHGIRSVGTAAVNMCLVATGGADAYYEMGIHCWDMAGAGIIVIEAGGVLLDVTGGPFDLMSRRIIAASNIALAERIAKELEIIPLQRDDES
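Cellular IMPase inhibition is scored as a rise in cytosolic IP1, detected by competitive TR-FRET between d2-labelled IP1 and a europium anti-IP1 antibody. M1-expressing CHO cells were stimulated with carbachol for 30 min at 37C, with lithium (50 mM LiCl) present in the buffer.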
HTT ATP protect: qHTS Multiplex Assay to Identify Dual Action Probes in a Cell Model of Huntington: Cytoprotection (ATP) | PC12 HTT-Q103 induced, cytoprotection, ATP luminescence, 40 h | Potency, µM (series often up to 56.4 µM), hits mostly activators | 230,000 compounds, 0.14% hits | AID 1471, 2008; note: nearly all actives have a fitted effect of over 45% in size
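Stable PC12 Q103-GFP cells in serum-supplemented, phenol red-free DMEM; induction by tebufenozide at 100 nM final; compound dose series; cell viability quantified luminescently from ATP.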
HTT aggregate: qHTS Multiplex Assay to Identify Dual Action Probes in a Cell Model of Huntington: Aggregate Formation (GFP); PC12 HttQ103-GFP aggregates, Acumen cytometry, 40 h; Potency, µM (series often up to 46.1 µM), usual class: inhibitors; 220,000 compounds, 1.1% hits; AID 1688, 2009; note: nearly all actives have a fitted effect of over 60% in size
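Aggregates are detected as GFP objects 1–25 µm with signal 6 STDEV over background in lysates of induced PC12 cells. These carry Huntingtin exon 1 with 103 glutamines fused to GFP under an ecdysone promoter; compounds titrated.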
IMPase Li inh: qHTS Assay for Identifying the Cell-Membrane Permeable IMPase Inhibitors: Potentiation with Lithium | CHO-M1 cells, IP1 TR-FRET (IP-One), carbachol + lithium | Potency, µM (top dose mostly 59.4 µM), actives largely listed as inhibitors | 210,000 compounds, 0.35% hits | AID 1457, 2008;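 note: IP1 builds up when IMPase is blocked and the TR-FRET signal falls; nearly all actives have a fitted effect of over 50% in size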
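Lithium-sensitised IP1 accumulation assay; M1-expressing CHO cells treated 30 min at 37C with compound. Competitive antibody detection by time-resolved FRET followed a 10 min room-temperature lysis step.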
HPGD block: qHTS Assay for Inhibitors of HPGD (15-Hydroxyprostaglandin Dehydrogenase); 15-hydroxyprostaglandin dehydrogenase [NAD(+)] (Homo sapiens), P15428; purified HPGD, NADH fluorescence kinetic, PGE2 substrate; Potency, µM, most hits filed as inhibitors; 150,000 compounds, 4.3% hits; AID 894, 2007; active = well fitted inhibition curve with a large enough effect, not every such curve was filed as active; inconclusive = small, poorly fitted or top-dose-only effect, or another doubt; inactive = no such curve, though single readings can be large or run the other way
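NADH formation kinetics: reaction with 30 uM PGE2 and 1 mM NAD+ (final), 20 nM enzyme, Tris-HCl pH 8 with Tween 20, after 15 min compound preincubation at room temperature. Fluorescence change, last versus first of five reads.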
Hits are given with their value; – = inactive; ? = inconclusive; · = no result given; [ ] = another dose, or the depositor's remark. The list is not random: actives were taken first. Their share in the collection is about 9.4%. Unless noted, calls come from the whole dose curve; as a rule, active = well fitted curve in the direction sought with a large enough effect; inconclusive = small, poorly fitted or top-dose-only effect, or another doubt; inactive = no such curve, though single readings can be large; an effect the other way counts as inactive or inconclusive.

SMILES	ALDH1A1 inh	IMPase inh	HTT ATP protect	HTT aggregate	IMPase Li inh	HPGD block
Cc1cc(/C=C2/NC(=O)N(Cc3ccccc3F)C2=O)c(C)n1C(C)C	2µM	·	–[10 µM]	–	–	–
NCCNS(=O)(=O)c1ccc(N)cc1	–[13.5 µM]	·	–[10 µM]	·	–	–
O=C(Nc1nc(-c2ccccn2)cs1)c1cc(Cl)ccc1[N+](=O)[O-]	10µM	·	–[10 µM]	?	–	·
c1ccc(-c2nc(N3CCCCCC3)nc(-n3ccnc3)n2)cc1	–	–	–	–	–	–
Cc1ccccc1NC(=O)c1c(C)nn(-c2ccccc2)c1Cl	?	·	–[10 µM]	–	–	28µM
O=C(CSc1cc(Cl)ccc1Cl)NCC1CCCO1 (centres undefined)	–	–	–[10 µM]	–	–	6.31µM
O=C(c1cccs1)N1CCC(c2nc3c(nnn3Cc3ccccc3)c(=O)[nH]2)CC1	?	–	–[10 µM]	–	·	·
Cc1cc(C(F)F)n2nc(C(=O)Nc3cc(Cl)ccc3C)nc2n1	·	–	·	·	·	·
CCn1nnnc1SCC(=O)N1CCCc2ccccc21	3.55µM	–	–[10 µM]	–	–	–
CC1(C)CN=c2s/c(=C\c3ccc(Cl)cc3)c(=O)n2C1	2.2µM	·	–[10 µM]	?	–	·
Cc1ccc(-n2c(CCC(=O)O)ccc2-c2cccs2)cc1	?	–	–	–	–	–
CCCC[C@@H]1C[C@H]1C(NC(=O)c1ccc(C(F)(F)F)cc1)c1ccc(C(=O)OC)cc1 (some centres undefined)	?	·	–	·	–	–
CCc1ccc(C(=O)NNc2ccc(Cl)cc2)cc1	?	·	–[10 µM]	–[9.22 µM]	·	·
O=C(O)c1ccc(-n2c(-c3ccc(Br)cc3)n[nH]c2=S)cc1	28µM	–	–	–	–	?
Cc1[nH]c2ccccc2c1Cc1n[nH]c(=S)n1C	–	–	–[1.9 µM]	–	–	35µM
CN1CCN(c2ncc3nc(-c4ccc(Cl)cc4)c(=O)n(C)c3n2)CC1	?	·	–	·	–	·
CS(=O)(=O)Nc1cccc(-c2cncnc2-n2ccnc2)c1	?	·	–	·	–	·
C/C(=N/Nc1nc(C)cc(=O)[nH]1)C(=O)O	–[13.5 µM]	·	–[10 µM]	·	–	–
COC(=O)C1=C(C)NC(C)=C(C(=O)OC)C1c1ccc(NC(C)=O)cc1	?	–	–[0.074 µM]	3.16µM	–	–
Cc1ccc(NC(=O)CN2C(=O)N/C(=C/c3cc(C)n(-c4ccc(C(=O)O)cc4)c3C)C2=O)cc1	?	·	?	–	–	·
COc1ccccc1-c1nnc(SC/C(O)=C(\C#N)c2nc3ccccc3[nH]2)n1C1CCCCC1	?	·	·	–	–	35µM
CC(C)(C)N=C1NN=C(c2cc3ccccc3o2)CS1	22µM	–	–[10 µM]	–	·	·
N#CC(c1ccc(F)cc1)c1ccc(C(=O)c2ccccc2)cc1 (centres undefined)	–	–	–	–[9.22 µM]	–	14µM
CCC(CC)C(=O)Nc1cccc(C(=O)Nc2ccc3c(c2)OCO3)c1	12.6µM	–	–	–	–	–
O=C(CN(Cc1ccccc1)S(=O)(=O)c1ccc(Br)cc1)NCc1ccco1	13µM	–	–	–	–	–
SMILES	ALDH1A1 inh	IMPase inh	HTT ATP protect	HTT aggregate	IMPase Li inh	HPGD block
O=C(N/N=C1/C[C@@H](O)[C@@H](O)[C@@H]2[C@@H]3C(=O)N(Cc4ccccc4)C(=O)[C@H]3CC[C@@H]12)OCc1ccccc1	–[13.5 µM]	·	–[10 µM]	·	·	·
NCCC(=O)N[C@H](Cc1cnc[nH]1)C(=O)O	–	·	·	·	–	–
CN(C)CCNC(=O)c1cc2c(s1)-c1ccccc1OC2	?	–	–	–	8.9µM	?
COc1cc(C#N)ccc1OCC(=O)Nc1cccc(S(=O)(=O)N2CCCC2)c1	12.6µM	·	–	–	–	·
O=C(CCN1C(=O)c2ccccc2S1(=O)=O)Nc1ccccc1	–	·	–[10 µM]	–	–	·
CC(=O)Nc1ccc(S(=O)(=O)NCC2CCC(C(=O)N3CCCCCC3)CC2)cc1 (centres undefined)	22.4µM	–	–	–	–	7.08µM
CC(=O)NC(C(=O)O)C(C)(C)SN=O (centres undefined)	–	·	–	·	–	–
C/C(Cl)=C/Cn1c(SCC(C)C)nc2c1c(=O)[nH]c(=O)n2C	?	?	–	–	–	–
CCOC(=O)CCN1C(=O)[C@H]2[C@H]3[C@H](O)[C@H](O)C/C(=N/OCc4ccccc4)[C@@H]3CC[C@@H]2C1=O	–[13.5 µM]	·	–[10 µM]	·	·	·
O=S(=O)(Nc1ccc(Cl)cc1)c1ccc(N2CCOCC2)c(NC(=S)NCCN2CCOCC2)c1	8.9µM	·	·	–	–	·
CSc1nc(-c2ccco2)nn1S(=O)(=O)c1ccccc1	14.1µM	–	–[0.074 µM]	–	–	14.1µM
COc1cc2nncc(SCc3ccc(Cl)c(Cl)c3)c2cc1OC	–[13.5 µM]	·	–[10 µM]	·	–	–
CC(C)OC(=O)CNc1n[nH]c(=S)[nH]c1=O	–	·	–[10 µM]	–[9.22 µM]	11µM	·
COc1ccccc1OC[C@H](O)CN1CCN(CC(=O)Nc2c(C)cccc2C)CC1	·	–	–[1.9 µM]	·	·	·
O=C(CN1CCCCCC1=O)N1CCN(S(=O)(=O)c2cccs2)CC1	–	·	–	–	–	·
CC(C)=CCC1(CC=C(C)C)C(=O)C(C(=O)c2ccccc2)=C2OC(C)(C)CCC2(CC=C(C)C)C1=O (centres undefined)	–[13.5 µM]	·	–[10 µM]	·	·	·
Oc1ccccc1C1=NOC(O)(C(F)F)C1 (centres undefined)	–	–	–	?	–	15.8µM
CCc1ccccc1-n1c(SCC(=O)N2CCCC2)nc2[nH]ncc2c1=O	?	·	–	–	–	·
C/C(=N/NC(=S)Nc1cccc(C)c1)c1cccc([N+](=O)[O-])c1	8.91µM	·	·	·	–	·
O=C(Nc1ncccn1)c1cc([N+](=O)[O-])cc([N+](=O)[O-])c1	–	·	–[10 µM]	–	–	–
O=C1CC(NNc2ccccc2)C(=O)N1c1ccccc1 (centres undefined)	18µM	·	–[10 µM]	–	–	–
Cc1cccc(NC(=O)c2cc3c(s2)-c2c(C)cccc2OC3)n1	·	·	–[10 µM]	–[9.22 µM]	·	·
Nn1cc(Br)c(=O)[nH]c1=O	–	·	–	·	–	·
CCN(CC)CCCC(C)n1c(-c2ccccc2)nc2c(N(CCOC)CCOC)nc(C)nc21 (centres undefined)	?	·	–	·	–	?
CCN1CCN(c2ccc([N+](=O)[O-])c(Sc3nc4ccccc4[nH]3)c2)CC1	–	–	–[10 µM]	–	·	·
CC(C)c1ccc2c(c1)CC[C@@H]1[C@@](C)(CN)CCC[C@@]21C	·	·	–	·	·	·
